Our source for the growth values is PubChem BioAssay (NCI).

Compounds without any hit were thinned out: in the full panel of roughly 83,000, 20% have a hit.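 How to read the values: 0–100, growth inhibition (40 = 60% inhibited); 0, no net growth; -100 to 0, cell death (-40 = 40% of starting cells died; -100 = all dead).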 The source made the active and inactive calls. How the source made its calls: active means growth percent below 10; inactive means the rest.

The subject of the test is HL-60(TB) leukemia. Put plainly: NCI-60 one-dose screen, 48 h (100 = growth as untreated, 0 = no growth, -100 = all killed). The note with it: 10 µM unless noted.
On to `CCN1CCN(CCNc2nccc(-c3c(-c4ccc(F)c(O)c4)nc4occn34)n2)S1(=O)=O`, for which the growth is 1.1% (active).
As for `c1ccc(OCc2nnc(-c3ccc(Oc4ccccc4)cc3)o2)cc1`, the growth is 99.6% (inactive).
The figure for `C=CCOc1ccc(N=NC(C#N)C#N)cc1` is 0.44% (active).
On to `Brc1ccc(Nc2csc(-c3ccccn3)n2)cc1`, for which the growth was 99.6% (inactive).
Consider `O=CN1N=C(c2cccc(Nc3ccnc4cc(Cl)ccc34)c2)CC1c1ccc(Cl)cc1` (stereo not given), for which the growth is -4.94% (active).
`Nc1ncn(C2OC(CO)C(O)C2O)c(=O)n1` (stereo not given): the growth was -44.6% (active).
For the molecule `COc1ccc(NC(=O)c2sc3c(=O)[nH]c(C(F)(F)F)nc3c2C)cc1`, the growth is 106% (inactive).
`Oc1ccccc1/C=N\Nc1ccccc1`: the growth was 16.5% (inactive).
The figure for `CCCCC[C@H](O)C/C=C1/C(=O)C=C[C@@H]1C/C=C\CCCC(=O)OC` is 25.1% (inactive); for `COc1ccc(-c2cn3c(ccc4ccccc43)n2)cc1` it is 109% (inactive).
In the case of `COc1ccc(-c2c(N)n[nH]c2-c2ccccc2O)cc1OC`, the growth was 110% (inactive).
Consider `COC(=O)/C=C1/SC(=NCc2ccccc2)N(CCc2c[nH]c3ccccc23)C1=O`, for which the growth was 79.8% (inactive).
Regarding `CCCCN(CCCC)CCCN=c1nc2c(c(N)n1-c1ccccc1)c(=S)n(-c1ccccc1)c(=S)n2-c1ccccc1`, the growth was -74.8% (active).
With `OC(c1cccc(C(F)(F)F)c1)c1cnccc1NC1CCCCC1` (stereo not given), the growth is 45.3% (inactive).
Take `COc1cc2c(cc1O)CC[C@@H]1C2CC[C@@]2(C)C1CC[C@@H]2O` (stereo not given in full): the growth was -3.13% (active).
Take `COc1ccc(S(=O)(=O)NC2c3ccccc3CC2O)cc1OC` (stereo not given): the growth was 103% (inactive).
In the case of `Fc1ccc(Nc2nc(Nc3ccc(-c4nc5ccccc5[nH]4)cc3)c3cn[nH]c3n2)cc1`, the growth is 91.4% (inactive).
Regarding `O=C(Nc1cccc(Cl)c1)Nc1cc2ncncc2cc1OCc1cccc(F)c1`, the growth is 7.49% (active).
For `CCN(CC)CCCC(C)Nc1ccnc2cc(Cl)c(SCc3ccccc3)cc12` (stereo not given), the growth was -64.8% (active).
Regarding `CCOc1ccc2c(c1)c(C)cc(C)[n+]2CC`, the growth is 61.5% (inactive).
`Cc1ccc(C(=O)Nc2ccc(CN3CCN(C)CC3)c(C(F)(F)F)c2)cc1C#Cc1cnc2cccnn12`: the growth is -71.9% (active).
The figure for `Cc1cc(N2CCOCC2)nc(NCc2cc(Nc3ccnc4cc(Cl)ccc34)ccc2F)n1` is -54.2% (active); for `CC(=O)[C@@]1(O)CC[C@H]2[C@@H]3CC[C@@H]4CC(=O)CC[C@]4(C)[C@H]3[C@@H](O)C[C@@]21C` it is 102% (inactive).
As to `COc1cc(C2=Nc3c(N)nc(N)nc3NC(c3cccc(Nc4ccnc5cc(C(F)(F)F)ccc45)c3)C2)cc(OC)c1OC` (stereo not given), the growth is 63.2% (inactive).
The figure for `CC1=C(SCCC(=O)OC(C[Se]C2=C(C)C(=O)c3ccccc3C2=O)C(=O)NC(C)(C)C)C(=O)c2ccccc2C1=O` (stereo not given) is 8.81% (active); for `c1ccc(CN=C(NCc2ccccc2)NCc2ccccc2)cc1` it is 49.9% (inactive).
As to `CC1=CC(c2ccco2)=C2C(N)=NNC2N1` (stereo not given), the growth is 106% (inactive).
Take `C[C@H]1[C@H](C)CC[C@]2(C(=O)OCCCC[P+](c3ccccc3)(c3ccccc3)c3ccccc3)CC[C@]3(C)C(=CC[C@@H]4[C@@]5(C)CC[C@H](OC(=O)C(Cl)Cl)C(C)(C)[C@@H]5CC[C@]43C)[C@H]12`: the growth is -54.3% (active).
As for `CCOC(=O)c1nn(CC(O)c2ccccc2)c(NC(=O)Nc2cccc(F)c2)c1C` (stereo not given), the growth was 108% (inactive).
The result for `CNC(=O)c1cc(Oc2ccc(NC(=O)c3nc(S(C)(=O)=O)n(C)c3-c3ccc(F)cc3)cc2)ccn1` reads 69.8% (inactive); that for `COc1cc(C(=O)c2cc(C)c3[nH]c4ccc(Cl)cc4c3c2C)cc(OC)c1OC`, 0.383% (active).
As for `COC(=O)c1nc(-c2ccccc2)oc1S(=O)(=O)n1nc(-c2ccccc2)cc1N`, the growth is 58.9% (inactive).
For `Cc1ccc(-c2nc(C(Cl)Cl)n3nc(-c4ccccc4)cc3n2)cc1`, the growth is 61.3% (inactive).
As to `COc1ccc(C(=O)COc2ccc(/C=C3\Oc4ccc(Cl)cc4C3=O)cc2)cc1`, the growth was 16.5% (inactive).
As to `CC(C)(C)C(=O)CCCCCCCC/C=C/CCCC(O)c1ccco1` (stereo not given), the growth is 75% (inactive).
`Cc1cc(C)c(O)c(C(=O)CC(Br)C(=O)O)c1` (stereo not given): the growth was 79.8% (inactive).
`O=C(COCc1c(-c2ccccc2)no[n+]1[O-])Nc1ccc(C(=O)/C=C/c2ccc3c(c2)OCO3)cc1`: the growth was 88.7% (inactive).
The result for `N#Cc1ccc(C2C3=C(CCCC3=O)OC3=C2C(=O)c2ccccc2C3=O)cc1` (stereo not given) reads -21.4% (active); that for `O=S(=O)(OCCO)c1ccccc1`, 107% (inactive); that for `CCCCCCCC/C=C\CCCCCCCCOc1cccc(CC(=O)NCC[N+](C)(C)C)c1`, 61.1% (inactive).
